Some test systems named below: HCT-15 colon; HT29 colon; SNB-75 CNS; SNB-19 CNS; U251 CNS; PC-3 prostate; SK-MEL-5 melanoma; UACC-62 melanoma; SK-MEL-28 melanoma; SK-MEL-2 melanoma; EKVX NSCLC; SN12C renal; TK-10 renal; ACHN renal; CAKI-1 renal; CCRF-CEM leukemia; MOLT-4 leukemia; UO-31 renal; A498 renal; LOX IMVI melanoma.
Assay in all cases: NCI-60 one-dose screen, 48 h (100 = growth as untreated, 0 = no growth, -100 = all killed)
Common to all, as to conditions: 10 µM unless noted

Compounds without any hit were thinned out: in the full panel of roughly 83,000, 20% have a hit.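 Each cell line was grown in a 96-well plate and treated with one concentration of compound for 48 hours. Values below 10 were considered active.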 Values without a mark were called inactive. Active and inactive are the calls of the source.

The source of these data is PubChem BioAssay (NCI).

`CC(C)N(Cc1ccccc1)c1c(S)ssc1=S`: the growth in the assay on HCT-15 colon is 10.4%; in the assay on HT29 colon, 3.11% (active); in the assay with SNB-75 CNS it was -2.3% (active); in the assay with SNB-19 CNS it was 20.9%; in the assay with U251 CNS, 5.51% (active); with PC-3 prostate, 1.17% (active). Also, the growth with SK-MEL-5 melanoma is -75.9% (active); with UACC-62 melanoma it was 34.1%; with SK-MEL-28 melanoma, 21.8%; in the assay with SK-MEL-2 melanoma, 7.27% (active); in the assay with EKVX NSCLC, 5.44% (active); with SN12C renal it was 11%. Further, the growth was 37.1% in the assay with TK-10 renal; 5.95% (active) with ACHN renal; -2.48% (active) in the assay with CAKI-1 renal; -81.6% (active) in the assay with CCRF-CEM leukemia; 0.0865% (active) in the assay with MOLT-4 leukemia.
On to `C/C(=C\CCc1ccoc1)CC/C=C(\C)CCCN1CCOCC1`, for which the growth in the assay on HCT-15 colon was 23.8%; in the assay with HT29 colon, 22.7%; with SNB-75 CNS, 60.9%; in the assay with SNB-19 CNS, 67.5%; in the assay with U251 CNS it was 44.3%; in the assay with PC-3 prostate, 55.9%. Also, the growth in the assay on SK-MEL-5 melanoma is 15.6%; with UACC-62 melanoma, 62.5%; in the assay on SK-MEL-28 melanoma it was 80.4%; with SK-MEL-2 melanoma it was 78.7%; in the assay on SN12C renal it was 70.5%; in the assay on UO-31 renal, 52.3%. In addition, the growth in the assay with TK-10 renal is 61.3%; in the assay on ACHN renal, 76.3%; with CAKI-1 renal, 58.3%; in the assay on A498 renal, 75.7%; in the assay with CCRF-CEM leukemia it was 29.6%; with MOLT-4 leukemia, 54.2%.
For `O=C(O)c1ccc(CNS(=O)(=O)c2ccc3ccccc3c2)cc1`, the growth with HCT-15 colon is 104%; in the assay on HT29 colon, 102%; in the assay on SNB-75 CNS, 90.8%; with SNB-19 CNS it was 104%; with U251 CNS, 106%; with PC-3 prostate, 104%. For the same compound, the growth in the assay on SK-MEL-5 melanoma is 105%; in the assay on UACC-62 melanoma, 102%; in the assay with SK-MEL-28 melanoma, 106%; with SK-MEL-2 melanoma, 0.434% (active); with EKVX NSCLC, 111%; in the assay with SN12C renal it was 100%. Moreover, the growth with UO-31 renal is 94.7%; in the assay with TK-10 renal it was 109%; in the assay on ACHN renal, 101%; in the assay on CAKI-1 renal, 112%; in the assay with A498 renal it was 102%; in the assay on CCRF-CEM leukemia, 117%. Also, the growth in the assay with MOLT-4 leukemia is 84.1%.
As to `CC1C(=O)NC2=Nc3ccccc3C(=O)NN21` (stereo unspecified), the growth was 108% with HCT-15 colon; 103% in the assay on HT29 colon; 86.7% in the assay on SNB-75 CNS; 107% in the assay on SNB-19 CNS; 101% in the assay on U251 CNS; 92.4% in the assay with PC-3 prostate. The growth with SK-MEL-5 melanoma was 94.5%; with UACC-62 melanoma it was 92.2%; in the assay with SK-MEL-28 melanoma, 120%; in the assay on SK-MEL-2 melanoma, 96%; in the assay on EKVX NSCLC, 88.3%; in the assay with SN12C renal, 99.7%. The growth in the assay on UO-31 renal is 64%; in the assay with ACHN renal it was 93.8%; in the assay with CAKI-1 renal, 94.5%; in the assay with A498 renal, 116%; with CCRF-CEM leukemia it was 97.3%; in the assay with MOLT-4 leukemia, 94.3%.
In the case of `c1ccc(CN=C(NCc2ccccc2)NCc2ccccc2)cc1`, the growth in the assay on HCT-15 colon was 79.7%; with HT29 colon, 62.6%; in the assay on SNB-75 CNS, 59.3%; in the assay with SNB-19 CNS, 68.1%; in the assay on U251 CNS it was 51.9%; with PC-3 prostate it was 24.9%. For the same compound, the growth was 35% in the assay on SK-MEL-5 melanoma; 59.8% in the assay with LOX IMVI melanoma; 98.8% in the assay on SK-MEL-28 melanoma; 60.5% with SK-MEL-2 melanoma; 28.2% in the assay with EKVX NSCLC; 72.2% with SN12C renal. Moreover, the growth is 61.3% in the assay on UO-31 renal; 58.6% in the assay with TK-10 renal; 73.1% in the assay on ACHN renal; 84.8% in the assay on CAKI-1 renal; 84.7% with A498 renal; 65.5% in the assay on CCRF-CEM leukemia. Moreover, the growth in the assay with MOLT-4 leukemia was 70.7%.
With `CC12CCC3C(=CCc4cc(O)ccc43)C1CCC2=O` (stereo unspecified), the growth in the assay on HCT-15 colon was 96.1%; in the assay on HT29 colon, 94.5%; in the assay on SNB-75 CNS, 104%; in the assay with SNB-19 CNS it was 103%; in the assay with U251 CNS, 98.7%; in the assay on PC-3 prostate it was 88.9%. The growth with SK-MEL-5 melanoma was 97.5%; in the assay on UACC-62 melanoma, 88.9%; with SK-MEL-28 melanoma, 103%; in the assay on SK-MEL-2 melanoma it was 119%; with EKVX NSCLC it was 72.3%; in the assay on SN12C renal it was 97.5%. The growth in the assay with UO-31 renal was 76%; in the assay on ACHN renal, 93.1%; in the assay with CAKI-1 renal it was 92.6%; in the assay on A498 renal it was 102%; with CCRF-CEM leukemia it was 95.5%; in the assay with MOLT-4 leukemia, 85.4%.
As for `NS(=O)(=O)c1ccc(-n2ncc3c(SCc4ccccc4)ncnc32)cc1`, the growth with HCT-15 colon was 93.7%; in the assay with HT29 colon, 94.1%; in the assay on SNB-75 CNS, 102%; in the assay on SNB-19 CNS it was 93.9%; with U251 CNS, 98.3%; in the assay with PC-3 prostate, 90.9%. The growth in the assay with SK-MEL-5 melanoma was 79.5%; in the assay on LOX IMVI melanoma, 92.8%; in the assay on SK-MEL-28 melanoma, 107%; in the assay with SK-MEL-2 melanoma, 99.8%; in the assay on EKVX NSCLC it was 107%; in the assay with SN12C renal, 98.8%. Further, the growth was 98.5% in the assay on UO-31 renal; 89.4% in the assay on TK-10 renal; 98% with ACHN renal; 26.3% in the assay with CAKI-1 renal; 111% in the assay with A498 renal; 50.3% with MOLT-4 leukemia.
Take `CC[C@@H](C)/C=C(C)/C=C/C(=O)c1c(O)c(-c2ccc(O)cc2)cn(OC2CC(=O)CCC(C)OC(=O)CC2O)c1=O` (stereo partly specified): the growth with HCT-15 colon was 26.8%; with HT29 colon, 29.5%; in the assay with SNB-75 CNS it was 18%; in the assay with SNB-19 CNS, 22.9%; with U251 CNS it was 11.1%; in the assay on PC-3 prostate it was 34%. Further, the growth was -22.7% (active) in the assay on SK-MEL-5 melanoma; 2.2% (active) in the assay on LOX IMVI melanoma; 34% with SK-MEL-28 melanoma; 19.8% in the assay on SK-MEL-2 melanoma; 5.02% (active) with EKVX NSCLC; 17.5% in the assay with SN12C renal. Besides, the growth in the assay with UO-31 renal was -15.5% (active); in the assay with TK-10 renal, 43.1%; with ACHN renal it was 0.984% (active); with CAKI-1 renal it was -17.1% (active); with A498 renal, 28.7%; in the assay on CCRF-CEM leukemia, 2.11% (active). Also, the growth in the assay on MOLT-4 leukemia is 6.27% (active).
